From PubChem BioAssay (NCI)
The panel holds about 79,000 compounds, 15% with a hit somewhere; the sample as a whole holds those more often. Unmarked numbers belong to inactive results. Activity calls are given as the source filed them. Cut-off read from the data, not from the text of the source: active = growth inhibition above about 70%; inactive = the rest.

Experiment: NCI Yeast Anticancer Drug Screen. Data for the cln2 rad14 strain (AID 165);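 note: 0% = growth equal to vehicle treated cultures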
Conditions: S. cerevisiae cln2 rad14 strain, at 50.0 µM, active compounds read high
Summary of the method: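 Growth inhibition, relative to vehicle-treated controls, is the read-out. The test organism is a yeast strain with defined genetic alterations, cln2 rad14.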

| Compound | growth inhibition [%] |
| --- | --- |
| Cc1ccc(-c2noc(C)n2)cc1 | -14.2 |
| Clc1c(Cl)c(Cl)c2nn(C3CCCO3)nc2c1Cl (stereo not drawn) | -17.1 |
| Cc1ccc(OC2CC(n3cnc4ncnc(Cl)c43)OC2Oc2ccc(C)cc2)cc1 (stereo not drawn) | 8.4 |
| CSc1nc(Br)nc2ncn(C3CC(Oc4ccc(C)cc4)C(COc4ccc(C)cc4)O3)c12 (stereo not drawn) | 0.7 |
| CCOc1cc2c(cc1O)/C(=N/NS(=O)(=O)c1ccc(C)cc1)C[C@@H]1[C@@H]2CC[C@]2(C)[C@@H](O)CC[C@@H]12 | 35.4 |
| O=C(NC1=NC2C=CC([N+](=O)[O-])=CC2S1)C(=O)Nn1c(=S)[nH]c2ccccc2c1=O (stereo not drawn) | 10.8 |
| COc1cc(-c2nc(SC)nc3c2CCc2ccccc2-3)cc(OC)c1OC | 10.9 |
| CNC(=S)c1nnsc1N | -2.45 |
| C=C1C(=O)OC2/C=C(\CO)CC/C=C(\CO)CC(OC(=O)C(C)C)C12 (stereo not drawn) | 24.4 |
| C[C@]12CC[C@@H]3c4ccc(OS(N)(=O)=O)cc4CC[C@H]3[C@@H]1CCC2=O | 8.35 |
| COc1ccc(N=C(C)C(C)=Nc2ccc(OC)cc2)cc1 | 14.1 |
| O=C1c2c(O)cc(O)cc2OC(c2ccc(O)c(O)c2)C1O (stereo not drawn) | -0.65 |

Experiment: NCI Yeast Anticancer Drug Screen. Data for the bub3 strain (AID 167)
Conditions: S. cerevisiae bub3 mutant strain, at 50.0 µM, active compounds read high
Summary of the method: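 Inhibition values come from growth of compound-treated mutant yeast normalised to vehicle-treated controls.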

| Compound | growth inhibition [%] |
| --- | --- |
| C=CCNC1=C2C[C@@H](C)C[C@@H](OC)[C@@H](OC(=O)CCCN)[C@H](C)/C=C(\C)[C@@H](OC(N)=O)[C@H](OC)/C=C\C=C(/C)C(=O)NC(=CC1=O)C2=O | 20.6 |
| CC1CC(=O)N(N(C)C)C(C#N)(C#N)C1(C#N)C#N (stereo not drawn) | 0.8 |
| Cc1ccc(OC2CC(n3cnc4ncnc(Cl)c43)OC2Oc2ccc(C)cc2)cc1 (stereo not drawn) | 13 |
| CSc1nc(Br)nc2ncn(C3CC(Oc4ccc(C)cc4)C(COc4ccc(C)cc4)O3)c12 (stereo not drawn) | -3.15 |
| CCOc1cc2c(cc1O)/C(=N/NS(=O)(=O)c1ccc(C)cc1)C[C@@H]1[C@@H]2CC[C@]2(C)[C@@H](O)CC[C@@H]12 | 14.1 |
| O=C(NC1=NC2C=CC([N+](=O)[O-])=CC2S1)C(=O)Nn1c(=S)[nH]c2ccccc2c1=O (stereo not drawn) | 20.7 |
| CCCCC1C(=O)N(c2ccc(S(=O)(=O)Nc3ccccn3)cc2)N(c2ccc(O)c(C(=O)O)c2)C1=O (stereo not drawn) | 34.6 |
| Cn1cnc2c(=O)[nH]c(=O)[nH]c21 | -34.8 |
| COc1cc(-c2nc(SC)nc3c2CCc2ccccc2-3)cc(OC)c1OC | 4.35 |
| C=C1C(=O)OC2/C=C(\CO)CC/C=C(\CO)CC(OC(=O)C(C)C)C12 (stereo not drawn) | -7 |
| NC(Cc1ccc(S(=O)(=O)O)cc1)C(=O)NC(Cc1ccc(S(=O)(=O)O)cc1)C(=O)NC(Cc1ccc(S(=O)(=O)O)cc1)C(=O)NC(Cc1ccc(S(=O)(=O)O)cc1)C(=O)O (stereo not drawn) | 5.85 |
| CC(=O)C1=C(C)N2C(=NC3=C(CCc4ccccc43)C2c2cccc(Br)c2)S1 (stereo not drawn) | -7.5 |
| C[C@]12CC[C@@H]3c4ccc(OS(N)(=O)=O)cc4CC[C@H]3[C@@H]1CCC2=O | 5.6 |
| O=C1c2c(O)cc(O)cc2OC(c2ccc(O)c(O)c2)C1O (stereo not drawn) | -9.05 |

Experiment: NCI Yeast Anticancer Drug Screen. Data for the mlh1 rad18 strain (AID 175)
Conditions: S. cerevisiae mlh1 rad18 strain growth inhibition; at 50.0 µM; active compounds read high
Summary of the method: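 Cells of a genetically altered yeast strain, deficient in DNA damage repair, were treated with compound. Their growth was then compared with that of vehicle-treated cultures to give inhibition.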

| Compound | growth inhibition |
| --- | --- |
| Cc1cccc(C)c1NC(=S)N(C)C | 4.65% |
| O=C(Cc1nc2ccccc2[nH]c1=O)N/N=C/c1ccc2c(c1)CCC2 | -37.4% |
| O=c1c(=O)n(CCO)n(CCO)c(=O)n1CCO | -18.1% |
| CS(=O)(=O)c1ccc(NN)c(S(C)(=O)=O)c1 | 11.8% |
| Cn1/c(=N\N=C\C(=O)O)sc2ccccc21 | 10.1% |
| C=CCNC1=C2C[C@@H](C)C[C@@H](OC)[C@@H](OC(=O)CCCN)[C@H](C)/C=C(\C)[C@@H](OC(N)=O)[C@H](OC)/C=C\C=C(/C)C(=O)NC(=CC1=O)C2=O | 4.6% |
| CCOc1ccc(NC(=S)NC2CCCCCCCCCCC2)cc1 | 32.9% |
| C=CCNC(=O)C(O)C(O)C(=O)NCC=C (stereo not drawn) | -21.2% |
| CC1CC(=O)N(N(C)C)C(C#N)(C#N)C1(C#N)C#N (stereo not drawn) | 80.5% (active) |
| COC(=O)c1cc(NC(=O)CC(=O)c2cccc(N)c2)cc(C(=O)OC)c1 | 8.4% |
| Cc1ccc(-c2noc(C)n2)cc1 | 9.2% |
| Clc1c(Cl)c(Cl)c2nn(C3CCCO3)nc2c1Cl (stereo not drawn) | -45.6% |
| COc1ccc(/C=C/C(=O)c2ccc(Cl)cc2)c(OC)c1 | 8.75% |
| C(=NCC1CCC(CN=Cc2ccco2)CC1)c1ccco1 (stereo not drawn) | -12.5% |
| Cc1ccc(OC2CC(n3cnc4ncnc(Cl)c43)OC2Oc2ccc(C)cc2)cc1 (stereo not drawn) | -33.8% |
| COc1ccc(-c2cc(=O)c3c(C)cc(O)cc3o2)cc1OC | 44.2% |
| O=c1oc(-c2ccccc2)nc2cc(Cl)ccc12 | 1.35% |
| O=[N+]([O-])c1ccc(-n2[nH]nnc2=S)cc1 | 16.1% |
| CSc1nc(Br)nc2ncn(C3CC(Oc4ccc(C)cc4)C(COc4ccc(C)cc4)O3)c12 (stereo not drawn) | -4.75% |

| Compound | growth inhibition |
| --- | --- |
| CCOc1cc2c(cc1O)/C(=N/NS(=O)(=O)c1ccc(C)cc1)C[C@@H]1[C@@H]2CC[C@]2(C)[C@@H](O)CC[C@@H]12 | 4.4% |
| O=C(NC1=NC2C=CC([N+](=O)[O-])=CC2S1)C(=O)Nn1c(=S)[nH]c2ccccc2c1=O (stereo not drawn) | 24.1% |
| CCCCC1C(=O)N(c2ccc(S(=O)(=O)Nc3ccccn3)cc2)N(c2ccc(O)c(C(=O)O)c2)C1=O (stereo not drawn) | 8.85% |
| N#C/C(=C/c1c(O)ccc2ccccc12)C(N)=O | 60.9% |
| Cn1cnc2c(=O)[nH]c(=O)[nH]c21 | 10.2% |
| O=C(Cc1cccc2ccccc12)N/N=C/c1ccc2c(c1)CCC2 | -8.45% |
| CC(C)Oc1ccc(C(=O)NS(=O)(=O)c2ccc(N)cc2)cc1 | -8.4% |
| COc1cc(-c2nc(SC)nc3c2CCc2ccccc2-3)cc(OC)c1OC | -20.2% |
| CNC(=S)c1nnsc1N | -0.4% |
| COc1cccc(/C=C/C(=O)c2ccc(Cl)cc2)c1OC | 16.2% |
| C=C1C(=O)OC2/C=C(\CO)CC/C=C(\CO)CC(OC(=O)C(C)C)C12 (stereo not drawn) | -41.5% |
| NC(Cc1ccc(S(=O)(=O)O)cc1)C(=O)NC(Cc1ccc(S(=O)(=O)O)cc1)C(=O)NC(Cc1ccc(S(=O)(=O)O)cc1)C(=O)NC(Cc1ccc(S(=O)(=O)O)cc1)C(=O)O (stereo not drawn) | 8.85% |
| O=C(CCCCCCCCCCBr)OCc1ccccc1 | 5.9% |
| CC(=O)C1=C(C)N2C(=NC3=C(CCc4ccccc43)C2c2cccc(Br)c2)S1 (stereo not drawn) | -20.5% |
| C[C@]12CC[C@@H]3c4ccc(OS(N)(=O)=O)cc4CC[C@H]3[C@@H]1CCC2=O | 15.8% |
| Cc1ccc(-c2nc3cc(Cl)ccc3c(=O)o2)cc1 | 6.3% |
| COc1ccc(N=C(C)C(C)=Nc2ccc(OC)cc2)cc1 | -17.7% |
| O=C1c2c(O)cc(O)cc2OC(c2ccc(O)c(O)c2)C1O (stereo not drawn) | -18.7% |
